Measurements reported in PubChem BioAssay AID1159580 (chemical genetic matrix, 2015).
In all, about 5,500 compounds went through this assay and about 2,000 (36%) were called active. Inconclusive results (about 18%) are left out. Rule as the data show it: active = normalized growth mostly below about 0.91 (no sharp cut-off); inconclusive = no clear call, values can overlap the other calls; inactive = mostly above about 0.92. The list shows a part of the results.

Experiment: chemical genetic growth profiling, strain panel (AID 1159580);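 also: tested at 20 µM; growth read once vehicle control cultures reached saturation at 30 °C; 1 = growth at the plate median or of vehicle wells; lower values mean less growth of the strain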
Conditions: growth OD

Measured: normalized growth

O=C(O)c1cccnc1
active: S. cerevisiae deletion strains, locus YLR268W, strain sec22, stronger effect = lower value 1.13 [resistant]
inactive: S. cerevisiae deletion strains, locus YJR075W, strain HOC1, stronger effect = lower value 1.06 | S. cerevisiae deletion strains, locus YKL009W, strain mrt4, stronger effect = lower value 0.982 | S. cerevisiae deletion strains, locus YKL068W, stronger effect = lower value 0.991 | S. cerevisiae deletion strains, locus YKL085W, strain MDH1 (second series), stronger effect = lower value 1.01 | S. cerevisiae deletion strains, locus YKL085W, strain MDH1, stronger effect = lower value 1.01 | S. cerevisiae deletion strains, locus YKL160W, strain elf1, stronger effect = lower value 1.01 | S. cerevisiae deletion strains, locus YKL190W, strain CNB1, stronger effect = lower value 0.997 | S. cerevisiae deletion strains, locus YKR001C, strain vps1, stronger effect = lower value 0.986 | S. cerevisiae deletion strains, locus YKR026C, strain gcn3, stronger effect = lower value 0.988 | S. cerevisiae deletion strains, locus YKR091W, strain srl3, stronger effect = lower value 0.996 | S. cerevisiae deletion strains, locus YLL001W, strain dnm1, stronger effect = lower value 0.999 | S. cerevisiae deletion strains, locus YLL026W, stronger effect = lower value 1 | S. cerevisiae deletion strains, locus YLL041C, strain sdh2, stronger effect = lower value 0.992 | S. cerevisiae deletion strains, locus YLR027C, strain aat2, stronger effect = lower value 1 | S. cerevisiae deletion strains, locus YLR039C, strain RIC1, stronger effect = lower value 0.982 | S. cerevisiae deletion strains, locus YLR058C, strain SHM2, stronger effect = lower value 0.981 | S. cerevisiae deletion strains, locus YLR102C, strain apc9, stronger effect = lower value 0.997 | S. cerevisiae deletion strains, locus YLR113W, strain HOG1, stronger effect = lower value 0.995 | S. cerevisiae deletion strains, locus YLR221C, strain rsa3, stronger effect = lower value 1.02 | S. cerevisiae deletion strains, locus YLR258W, strain gsy2, stronger effect = lower value 1.01 | S. cerevisiae deletion strains, locus YLR262C, strain YPT6 (second series), stronger effect = lower value 1.01 | S. cerevisiae deletion strains, locus YLR262C, strain YPT6, stronger effect = lower value 0.941 | S. cerevisiae deletion strains, locus YLR320W, strain mms22, stronger effect = lower value 1.02 | S. cerevisiae deletion strains, locus YLR330W, strain CHS5, stronger effect = lower value 0.999 | S. cerevisiae deletion strains, locus YLR342W, strain FKS1 (second series), stronger effect = lower value 0.999 | S. cerevisiae deletion strains, locus YLR342W, strain FKS1, stronger effect = lower value 0.992 | S. cerevisiae deletion strains, locus YLR357W, strain rsc2, stronger effect = lower value 0.991 | S. cerevisiae deletion strains, locus YLR370C, strain arc18, stronger effect = lower value 1 | S. cerevisiae deletion strains, locus YLR371W, strain rom2, stronger effect = lower value 0.985 | S. cerevisiae deletion strains, locus YLR384C, strain iki3, stronger effect = lower value 1.01 | S. cerevisiae deletion strains, locus YLR418C, strain cdc73, stronger effect = lower value 1.04 | S. cerevisiae deletion strains, locus YML016C, strain PPZ1, stronger effect = lower value 1.01 | S. cerevisiae deletion strains, locus YML032C, strain rad52, stronger effect = lower value 1.05 | S. cerevisiae deletion strains, locus YML120C, strain ndi1, stronger effect = lower value 0.993 | S. cerevisiae deletion strains, locus YML124C, strain tub3, stronger effect = lower value 0.995 | S. cerevisiae deletion strains, locus YMR058W, strain fet3, stronger effect = lower value 0.996 | S. cerevisiae deletion strains, locus YMR078C, strain ctf18, stronger effect = lower value 0.991 | S. cerevisiae deletion strains, locus YMR125W, strain sto1, stronger effect = lower value 0.979 | S. cerevisiae deletion strains, locus YMR129W, stronger effect = lower value 0.97 | S. cerevisiae deletion strains, locus YMR205C, strain PFK2, stronger effect = lower value 1.04 | S. cerevisiae deletion strains, locus YMR223W, strain ubp8, stronger effect = lower value 1 | S. cerevisiae deletion strains, locus YMR231W, strain pep5, stronger effect = lower value 1 | S. cerevisiae deletion strains, locus YMR263W, strain SAP30, stronger effect = lower value 1.01 | S. cerevisiae deletion strains, locus YMR307W, strain GAS1, stronger effect = lower value 0.938 | S. cerevisiae deletion strains, locus YNL067W, strain RPL9B, stronger effect = lower value 1.03 | S. cerevisiae deletion strains, locus YNL071W, strain lat1, stronger effect = lower value 0.975 | S. cerevisiae deletion strains, locus YNL128W, strain TEP1, stronger effect = lower value 0.971 | S. cerevisiae deletion strains, locus YNL153C, strain GIM3, stronger effect = lower value 1.03 | S. cerevisiae deletion strains, locus YNL183C, strain NPR1, stronger effect = lower value 0.961 | S. cerevisiae deletion strains, locus YNL209W, strain ssb2, stronger effect = lower value 0.99 | S. cerevisiae deletion strains, locus YNL233W, strain BNI4, stronger effect = lower value 1.05 | S. cerevisiae deletion strains, locus YNL248C, strain rpa49, stronger effect = lower value 1.01 | S. cerevisiae deletion strains, locus YNL250W, strain rad50, stronger effect = lower value 0.991 | S. cerevisiae deletion strains, locus YNL271C, strain bni1, stronger effect = lower value 0.992 | S. cerevisiae deletion strains, locus YNL298W, strain CLA4, stronger effect = lower value 0.977 | S. cerevisiae deletion strains, locus YNL307C, strain MCK1, stronger effect = lower value 1.02 | S. cerevisiae deletion strains, locus YNL322C, strain KRE1 (second series), stronger effect = lower value 0.997 | S. cerevisiae deletion strains, locus YNL322C, strain KRE1, stronger effect = lower value 0.996 | S. cerevisiae deletion strains, locus YNR049C, strain mso1, stronger effect = lower value 0.994 | S. cerevisiae deletion strains, locus YNR052C, strain pop2, stronger effect = lower value 1 | S. cerevisiae deletion strains, locus YOL006C, strain TOP1, stronger effect = lower value 1.03 | S. cerevisiae deletion strains, locus YOL012C, strain htz1 1.06 | S. cerevisiae deletion strains, locus YOL147C, strain pex11, stronger effect = lower value 1 | S. cerevisiae deletion strains, locus YOR001W, strain rrp6, stronger effect = lower value 0.977 | S. cerevisiae deletion strains, locus YOR061W, strain CKA2, stronger effect = lower value 0.97 | S. cerevisiae deletion strains, locus YOR069W, strain VPS5, stronger effect = lower value 0.996 | S. cerevisiae deletion strains, locus YOR070C, strain gyp1, stronger effect = lower value 1 | S. cerevisiae deletion strains, locus YOR080W, strain dia2, stronger effect = lower value 0.993 | S. cerevisiae deletion strains, locus YOR083W, strain WHI5, stronger effect = lower value 1.03 | S. cerevisiae deletion strains, locus YOR106W, strain vam3, stronger effect = lower value 1.05 | S. cerevisiae deletion strains, locus YOR136W, strain idh2, stronger effect = lower value 1 | S. cerevisiae deletion strains, locus YOR144C, strain elg1, stronger effect = lower value 0.995 | S. cerevisiae deletion strains, locus YOR184W, strain ser1, stronger effect = lower value 1.03 | S. cerevisiae deletion strains, locus YOR231W, strain MKK1, stronger effect = lower value 1.01 | S. cerevisiae deletion strains, locus YOR265W, strain rbl2, stronger effect = lower value 1 | S. cerevisiae deletion strains, locus YOR270C, strain vph1, stronger effect = lower value 0.978 | S. cerevisiae deletion strains, locus YOR290C, strain snf2, stronger effect = lower value 0.996 | S. cerevisiae deletion strains, locus YOR316C, strain cot1, stronger effect = lower value 0.998 | S. cerevisiae deletion strains, locus YPL051W, strain arl3, stronger effect = lower value 1.05 | S. cerevisiae deletion strains, locus YPL055C, strain LGE1, stronger effect = lower value 1.01 | S. cerevisiae deletion strains, locus YPL078C, strain atp4, stronger effect = lower value 0.999 | S. cerevisiae deletion strains, locus YPL106C, strain sse1, stronger effect = lower value 1.03 | S. cerevisiae deletion strains, locus YPL240C, strain hsp82, stronger effect = lower value 1.01 | S. cerevisiae deletion strains, locus YPL241C, strain CIN2, stronger effect = lower value 0.992 | S. cerevisiae deletion strains, locus YPL256C, strain CLN2, stronger effect = lower value 1.01 | S. cerevisiae deletion strains, locus YPR119W, strain clb2, stronger effect = lower value 0.998 | S. cerevisiae deletion strains, locus YPR141C, strain kar3, stronger effect = lower value 0.991 | S. cerevisiae deletion strains, locus YPR163C, strain tif3, stronger effect = lower value 0.995 | S. cerevisiae deletion strains, locus YPR167C, strain met16, stronger effect = lower value 1 | S. cerevisiae deletion strains, strain wtn01, stronger effect = lower value 1.04 | S. cerevisiae strains, strain wild type, stronger effect = lower value 0.995
